# Assay results from PubChem BioAssay AID2116 (The Scripps Research Institute Molecular Screening Center, 2009).
# Active and inactive are the calls of the source. How the calls were made is not given here.
# Test system: HEK Patch Clamp Assay
# Test: activators of mucolipin-3 and mucolipin-2 – cell-based, patch clamp, Fura-2 profiling panel (AID 2116)
# Settings: HEK293 cells expressing TRPML3-YFP; patch clamp current at -80 mV
SMILES,current density,outcome
O=S(=O)(Nc1ccccc1N1CCOCC1)c1ccc(Cl)s1,-0.005 nA/pF,inactive; no effect on six other TRP channels
Cc1ccc(N2CCN(S(=O)(=O)N3CCCCC3)CC2)c(C)c1,-0.007 nA/pF,inactive; no effect on six other TRP channels
Cc1ccc(S(=O)(=O)Nc2ccccc2-c2ccccc2)cc1,-0.003 nA/pF,inactive; no effect on six other TRP channels
O=S(=O)(NC1CCCCC1N1CCOCC1)c1ccc(Cl)cc1 (stereo not given),-0.003 nA/pF,inactive; no effect on six other TRP channels
O=S(=O)(Nc1ccccc1N1CCCCC1)c1ccc(Cl)s1,-0.004 nA/pF,inactive; no effect on six other TRP channels
